15 molecules from PubChem BioAssay (NCI) can be followed below.

Assay in all cases: NCI-60 one-dose screen, 48 h (100 = growth as untreated, 0 = no growth, -100 = all killed)
What all share (conditions): 10 µM unless noted

For experiment [1], the system named is SR leukemia.
Experiment [2] deals with RPMI-8226 leukemia.
In experiment [3] the test system is OVCAR-5 ovarian.
Experiment [4] concerns OVCAR-4 ovarian.
Experiment [5] relates to SK-OV-3 ovarian.
Experiment [6] deals with IGROV1 ovarian.
Experiment [7] relates to OVCAR-3 ovarian.
Experiment [8] deals with HS 578T breast.
The test system of experiment [9] is NCI/ADR-RES ovarian.
Experiment [10] relates to OVCAR-8 ovarian.

Compounds without any hit were thinned out: in the full panel of roughly 83,000, 20% have a hit.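 The test compound was applied at a single concentration to cells in 96-well plates for 48 hours, and percent growth was recorded.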 Values without a mark were called inactive. The source made the active and inactive calls. Rule for the calls: active = growth percent below 10; inactive = the rest.

With `S=C(S)NCCc1c[nH]c2ccccc12`, the growth is 94.9% in [1]; 92.4% in experiment [2]; 102% in experiment [3]; 111% in [4]; 121% in [5]; 81.9% in experiment [6]. In addition, the figures for the growth in experiment [7], in experiment [8] and in [9] were 101%, 99.5% and 101%, respectively.

With `COc1ccc(/C=N\NC(=O)CN2CCN(c3cc4c(cc3F)c(=O)c(C(=O)N/N=C/c3ccc(OC)c(OC)c3)cn4C3CC3)CC2)cc1OC`, the growth in [1] is 3.52% (active); in experiment [10], 13.3%; in experiment [3] it was 26.4%; in experiment [4] it was -2.98% (active); in [5] it was 17.1%; in experiment [6], 4.1% (active). Further, the growth in [7] was -5.57% (active); in experiment [8], -4.8% (active); in experiment [9], 100%.

As for `O=C1/C(=C/c2ccccc2)Oc2ccc(O)c(I)c21`, the growth in experiment [1] is 98.2%; in [2] it was 95.4%; in [3], 108%; in experiment [4] it was 95.4%; in experiment [5], 99.6%; in experiment [6], 68.3%. Besides, the growth in [7] was 101%; in [8] it was 80.8%; in experiment [9] it was 99.3%.

`O=C1c2c(c3c4ccccc4n(CCCCCCBr)c3c3[nH]c4ccccc4c23)C(=O)N1O`: the growth is 6.48% (active) in experiment [1]; 1.01% (active) in experiment [2]; 19.8% in [3]; 7.84% (active) in [4]; 3.04% (active) in experiment [5]; -5.71% (active) in experiment [6]. The growth in experiment [7] is 15%; in [8], 50.3%; in experiment [9], 9.64% (active).

Turning to `COc1ccc(-c2ccc(C)n2-c2ccc(-c3nc4cc(Cl)ccc4s3)cc2)cc1`, the growth in experiment [1] was 76.9%; in [10], 104%; in [3], 74.6%; in experiment [4], 84.8%; in experiment [5], 96.7%; in experiment [6], 54.9%. The results for the growth in experiment [7], in [8] and in experiment [9] were 109%, 103% and 95.8%, respectively.

On to `C/C(=N/NC(=S)Nc1ccccc1)c1nc2ccc(Cl)cc2[nH]1`, for which the growth in experiment [1] is -36.1% (active); in [2] it was 5.52% (active); in [3], -35.8% (active); in [4], -79.3% (active); in experiment [5], -17.7% (active); in [6], 7.58% (active). Also, the growth is -59.5% (active) in experiment [7] and -12.7% (active) in [9].

Turning to `CCN(CC)c1ccc(N=O)cc1`, the growth in experiment [1] is 26.5%; in [2] it was 91.3%; in [3] it was 103%; in experiment [4], 66.7%; in experiment [5] it was 96%; in experiment [6], 15%. The growth is 28.5% in experiment [7], 93% in [8] and 52% in experiment [9].

`CCCCCCCCCCCCCCCCNC(=O)OC(C)C`: the growth in experiment [1] is 1.69% (active); in experiment [2], 80.1%; in experiment [4] it was -39.2% (active); in experiment [5] it was 69.7%; in experiment [7], 19.5%; in experiment [8], 78.2%. Moreover, the growth in experiment [9] was 65.9%.

On to `C/C=C/C1=CN2C(=O)c3cc(OC4OC(C)C(NC)C(C)(O)C4O)c(C)cc3N=C[C@@H]2C1` (some centres not stated), for which the growth was -11.8% (active) in [1]; 4.62% (active) in [2]; 9.87% (active) in experiment [3]; 6.47% (active) in [4]; 3.83% (active) in experiment [5]; -8.52% (active) in [6]. For the same molecule, the figures for the growth in [7], in [8] and in [9] were 0.104% (active), -7.59% (active) and -7.51% (active), respectively.

Turning to `COc1ccc(C(=O)N2NC(=O)/C(=C/c3ccc(F)cc3)N=C2c2ccccc2)cc1`, the growth in experiment [1] is 51.5%; in [2] it was 70.3%; in experiment [3], 95.9%; in [4], 109%; in experiment [5], 103%; in [6] it was 99%. Further, the growth in experiment [7] is 105%; in experiment [8], 101%; in experiment [9] it was 81.3%.

Regarding `O=C1/C(=C/c2ccc([N+](=O)[O-])cc2)CN(C(=O)CCN2CCC(=NO)CC2)C/C1=C\c1ccc([N+](=O)[O-])cc1`, the growth in experiment [1] was 8.69% (active); in experiment [2], -34.8% (active); in experiment [3] it was -41.3% (active); in experiment [4], -8.21% (active); in experiment [5] it was 17.3%; in experiment [6], -21.2% (active). Also, the growth in experiment [7] is -59% (active); in experiment [8], 22.8%; in [9] it was 7.5% (active).

Turning to `CCCCN(CCCC)C(=O)CC`, the growth in experiment [1] was 102%; in experiment [10] it was 112%; in experiment [3], 106%; in [4], 108%; in [5], 122%; in experiment [6] it was 115%. Further, the values for the growth in [7], in [8] and in experiment [9] were 113%, 149% and 103%, respectively.

As to `O=[N+]([O-])c1ccc(-c2cn(-c3ccccc3)c(-c3ccccc3)n2)cc1`, the growth in experiment [1] is 43.3%; in [10], 70.6%; in experiment [3], 95.4%; in [4], 84.2%; in experiment [5], 79.1%; in experiment [6] it was 64.2%. The growth in [7] was 97.4%; in [8] it was 97.5%; in experiment [9], 85.3%.

Take `COc1c2occc2c(OC)c2c(=O)c(-c3cc(-c4ccc(F)cc4)c(C#N)c(N)n3)c(C)oc12`: the growth is 15.5% in experiment [1]; 49.1% in experiment [10]; 91.9% in experiment [3]; 19.4% in experiment [4]; 56.5% in experiment [5]; 21.3% in experiment [6]. The growth in [7] was 15.2%; in experiment [8], 43.7%; in experiment [9], 68.2%.

Consider `O=c1[nH]c2ccc(Br)cc2c2c1C(c1ccc(Cl)cc1)c1c(ncn3nc(-c4ccco4)nc13)O2` (configuration not stated), for which the growth is 62.3% in experiment [1]; 58.4% in experiment [2]; 73.6% in experiment [3]; 67.5% in experiment [4]; 59.8% in [5]; 44% in experiment [6]. The results for the growth in experiment [7], in experiment [8] and in experiment [9] were 81.7%, 35.6% and 88.2%, respectively.
